Test results reported in PubChem BioAssay AID1345083 (National Center for Advancing Translational Sciences (NCATS), 2018).
Out of some 94,000 compounds screened, about 6,200 (6.6%) were called active. About 31% were inconclusive and are not listed. For the sample, actives were picked, then their nearest neighbours and some compounds at random. Values without a mark were called inactive. Calls come from the whole dose curve; as a rule, active = well fitted inhibition curve with a large enough effect; inconclusive = small, poorly fitted or top-dose-only effect; inactive = flat fitted curve, though single readings scatter.

Assay: Cytotoxic Profiling in HEK 293 Cell Line of Diverse Libraries Using Quantitative High-Throughput Screening; note: nearly all actives have a fitted effect of over 60% in size
Settings: HEK 293 viability, ATP luminescence (CellTiter-Glo), 48-72 h; series mostly up to 115 µM; activity change, negative = cytotoxicity: at the top concentration
Method in brief: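 Viability of HEK 293 cells, plated at 250 cells/well, was judged by cellular ATP after compound treatment for 48 or 72 hr. Luminescence was imaged 10 min after CellTiter-Glo addition at room temperature.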
% is set by controls: 0 for no effect and ±100 for the full control effect; potency is the fitted concentration of half-maximal effect.

Row | SMILES | Potency | activity change, negative = cytotoxicity | outcome
1 | CN(C)c1cccc(Nc2cc3c(cn2)NCCN(Cc2ccccc2)C3)c1 | 63.1 µM (active) | – | –
2 | O=C(NC1CCCCC1)N1CCCCC1c1noc(COCC2CC2)n1 (configuration not stated) | – | -29.1% | –
3 | O=C(c1ccc(C(F)(F)F)cc1)N1CCC2(C1)C(=NC1CCCC1)NC(=O)N2c1cccnc1 (configuration not stated) | – | 4.18% | –
4 | CS(=O)(=O)N1CCCN(C(=O)CN2CCCCCC2)CCNC(=O)CC1c1ccccc1 (configuration not stated) | – | -21.6% | –
5 | Cc1nn2c(c1-c1ccccc1-c1ccccc1)N(C(=O)CN1CCOCC1)CCC2 | – | -19.4% [at 172 µM] | –
6 | NCc1ccccc1-c1ccc(F)cc1 | – | -28.9% [at 172 µM] | –
7 | Cc1cnc(C(=O)NC2CC(c3nnc(CO)n3C3CC3)C2)[nH]1 (configuration not stated) | – | 4.88% | –
8 | CN(C)C(=O)N1CCCC(C(=O)N2CCC(N3Cc4cccn4C3=O)CC2)C1 (configuration not stated) | – | -6.08% | –
9 | Cn1nccc1C(=O)NC1CCCN(c2cc(N3CCCC3)ncn2)C1 (configuration not stated) | – | -1.62% | –
10 | CCCC(=O)N(C)CC1CCOCC1 | – | 9.81% | –
11 | CNC(=O)[C@@H](Cc1ccccc1)N1CCC[C@H]1C(=O)N1CCC1 | – | -10.8% [at 172 µM] | –
12 | O=C1Cc2c(-c3ccc(Oc4ccccc4)cc3)n[nH]c2CN1CCc1ccncc1 | 79.4 µM (active) | – | –
13 | Cc1ccccc1C(=O)N1CCN(c2nccc(Nc3ccccc3Cl)n2)CC1 | 35.5 µM (active) | – | –
14 | O=C(C1CCOCC1)N1CCOC[C@H](Oc2ccccc2)C1 | – | -1.74% [at 172 µM] | –
15 | CNC(=O)c1cc(C2CC2)nc2onc(C3CCN(C(=O)Nc4ccccc4)C3)c12 (configuration not stated) | – | -12.7% | –
16 | c1ccc2c(c1)CNC1(CCN(Cc3cccc4ccccc34)CC1)CO2 | 79.4 µM (active) | – | –
17 | CC(C)CN1CCOC[C@H](Oc2ccc(S(C)(=O)=O)cc2)C1 | – | -15.6% [at 172 µM] | –
18 | CN(C)C(C(=O)N1CCC(N2CCSCC2)CC1)c1cccc(F)c1 (configuration not stated) | – | 2.08% | –
19 | COc1ccc(CNC(=O)c2cc3n(n2)CC(c2ccc4c(c2)OCO4)OC3)c(OC)c1 (configuration not stated) | 35.5 µM (active) | – | –
20 | Cc1nonc1OCCNC1CCC2(CCNCC2)CC1 | – | -20.4% | –
21 | COc1ccc(CN2CCN(c3nc4ccccc4o3)CC2CCO)cc1C (configuration not stated) | 35.5 µM (active) | – | –

Row | SMILES | Potency | activity change, negative = cytotoxicity | outcome
22 | COc1ccc(Cl)cc1S(=O)(=O)N1CCCC(CNC(=O)c2ccco2)C1 (configuration not stated) | – | -23.9% | –
23 | Cc1c(-c2ccc(F)cc2)[nH]c2ccc(CNC(=O)c3ccc(CO)o3)cc12 | 31.6 µM (active) | – | –
24 | CCn1ccc(C(=O)NC2CCCN(c3cc(-c4ccc(F)cc4)[nH]n3)C2)n1 (configuration not stated) | – | -22.3% | –
25 | COCCc1noc(Cc2c(C)nn(-c3ccccc3)c2C)n1 | – | -1.66% | –
26 | CC(c1cccs1)N(C)Cc1ccncc1 (configuration not stated) | – | -4% [at 172 µM] | –
27 | CN(C)C(=O)N1CCN(C(=O)c2cccc(-c3ccccn3)c2)CC1 | – | -14.7% [at 172 µM] | –
28 | CCCCc1ccc(NC(=O)Cn2ccn3nc(-c4ccc(F)cc4)c(CO)c3c2=O)cc1 | – | -0.406% | –
29 | O=C(N[C@@H]1CN(C(=O)c2ccc3nc[nH]c3c2)CC[C@@H]1CO)C1CC1 | – | -3.61% | –
30 | COCc1nncn1C1CCN(C(=O)c2ccccc2OC(F)(F)F)CC1 | – | 3.04% | –
31 | O=S(=O)(c1ccccc1)N1CCN(c2ccnc3ccnn23)CC1 | – | -19.4% | –
32 | CC(=O)NC1(C)CCN(Cc2cccc(-c3ccc(C(=O)c4ccccc4)cc3)c2)C1 (configuration not stated) | 39.8 µM (active) | – | –
33 | CN(CC1CCOC1)C(=O)c1ccccc1Br (configuration not stated) | – | -14.7% | –
34 | CC(=O)NCCC(=O)N1Cc2ccccc2CC2(CCCCN2CC2CCNC2)C1 (configuration not stated) | – | – | inactive
35 | COCc1nc(-c2ccc(NC(=O)Cn3nc4c(cc3=O)CCCC4)cc2)n[nH]1 | – | -7.47% | –
36 | Cc1ccc(OCCC2CCN(C(=O)CCN3C(=O)NC(C)(C)C3=O)C2)cc1 (configuration not stated) | – | -19.8% | –
37 | CCN1CC2(CCN(C(=O)c3cccc(N4CCOCC4)c3)CC2)OC1=O | – | -5.91% | –
38 | CN(CC1(C)CCOCC1)S(=O)(=O)C1CC1 | – | -3.58% | –
39 | COc1ccc(NC(=O)c2ccc3c(c2)N(S(C)(=O)=O)CC3)cc1OC | – | -25% | –
40 | CC(C)Cc1cc(CNc2nc(C(C)(C)C)nc3c2cnn3C)no1 | 35.5 µM (active) | – | –
41 | COc1cccc(C(=O)N2CCC(Cc3nc(-c4cnccn4)no3)CC2)c1 | – | -10.7% | –
42 | C[C@H](C(=O)N1Cc2ccccc2CC2(CCN(Cc3ccncc3)CC2)C1)c1ccccc1 | 50.1 µM (active) | – | –

Row | SMILES | Potency | activity change, negative = cytotoxicity | outcome
43 | CC(c1ccon1)N(C)Cc1cnc(S(=O)(=O)C(C)C)n1Cc1ccccc1F (configuration not stated) | – | -13.1% | –
44 | CNc1nc(N2CC[C@H](N3CCN(C)CC3)[C@H](CCC(=O)O)C2)ncc1F | – | 3.05% | –
45 | COc1ccc(F)cc1-c1ccc(CN2CCC(N[S+](=O)([O-])c3ccccc3)C2)cc1 (configuration not stated) | 44.7 µM (active) | – | –
46 | COc1ccccc1Nc1ncc2c(n1)CN(C(=O)COc1ccccc1)CCN2 | – | -45.3% [at 172 µM] | –
47 | CCN(CC)C(=O)C(NC(=O)c1ccc(OC)cc1)C1CCN(C(=O)c2ccc(F)cc2)CC1 (configuration not stated) | – | -3.47% | –
48 | O=c1[nH]c(N2CCOCC2)nc2c1CCN(Cc1cccc(F)c1)CC2 | – | -0.181% | –
49 | O=C(Nc1ccc(F)cc1)C1CCCN(Cc2cccc(-c3ccc(F)cc3F)c2)C1 (configuration not stated) | 35.5 µM (active) | – | –
50 | CN1C(=O)c2cccn2CC1C(=O)Nc1ccc(F)cc1F (configuration not stated) | – | 3.42% | –
51 | N#Cc1ccc(CN2C[C@@H]3C[C@H]2C(=O)Nc2ccccc2O3)cc1 | – | -16.4% [at 172 µM] | –
52 | Cc1nn2c(c1-c1ccccc1C(C)C)N(C(=O)c1cnccn1)CCC2 | – | -10.1% [at 172 µM] | –
53 | COc1ccccc1-c1cnc(NC(=O)c2ccc(Cl)cc2)c2c1CCO2 | 63.1 µM (active) | – | –
54 | O=C1CN(C(=O)c2ccc(-n3cccn3)cc2)CC(OCc2ccccc2)CN1Cc1cccnc1 (configuration not stated) | – | 0.591% | –
55 | Cc1cc2ncc(C(=O)NCc3cccnc3)cn2n1 | – | – | inactive [at 172 µM]
56 | CN1Cc2ncnc(NCc3cccs3)c2CN(c2ccccc2)C1=O | – | -16.5% | –
57 | O=C(NCc1c[nH]c2ncccc12)c1ccccc1F | – | -18.3% [at 172 µM] | –
58 | O=C(c1ccc(F)cc1F)N1CCN(c2cc(-c3ccc(Cl)cc3)[nH]n2)CC1 | 39.8 µM (active) | – | –
59 | COc1ccc(-n2nc(C3CCN(C(=O)c4ccc(Cl)nc4)CC3)[nH]c2=O)cc1 | – | 1.41% | –
60 | CCCN1CCN(C(=O)C2CCCN(c3cnn(Cc4ccccc4)c(=O)c3)C2)CC1 (configuration not stated) | – | 4.03% | –
61 | O=C1CCN(C(=O)C2CCN(S(=O)(=O)Cc3ccccc3)CC2)CCCCCCN1 | – | -1.97% | –
62 | O=c1c2nc(OCc3ccc(-n4cccn4)cc3)ccc2ncn1Cc1ccccc1 | 28.2 µM (active) | – | –
